# Screens: PubChem BioAssay, National Center for Advancing Translational Sciences (NCATS)
# HP1b binding inh = HP1-beta chromodomain-methylated histone interaction inhibition | AlphaScreen HP1-beta / biotin-H3K9me3 peptide binding | Potency, µM (titrated, usually from 114 µM), without a hit: at the highest dose activity change, negative = inhibition, usual class: inhibitors | 390,000 tested, 0.56% active | AID 540317; note: nearly all actives have a fitted effect of over 70% in size
#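 HP1-beta protein (50 nM final) preincubated 30 min at room temperature with biotinylated H3(1-18)K9me3 peptide (50 nM) in PBS pH 7.4, 0.01% Tween-20, then compound added for 30 min. AlphaScreen streptavidin donor/nickel chelate acceptor beads (10 ug/mL final), 30 min dark, luminescence read.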
# L3MBTL1 block = L3MBTL1 (human) inhibition; Q9Y468; AlphaScreen L3MBTL1–H3K9me1 peptide binding; Potency, µM (highest dose often 57.1 µM), for the others: at the highest dose activity, negative = inhibition, most hits filed as inhibitors; 230,000 tested, 0.66% active; note: % is set by controls: 0 for no effect and ±100 for the full control effect; nearly all actives have a fitted effect of over 60% in size
#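 First, the protein-peptide complex forms for 30 min at room temperature (L3MBTL1 50 nM, biotinylated H3K9me1 peptide 75 nM). Next, compounds are pin-transferred and incubated 30 min. Finally, AlphaScreen beads are added and read after 30 min.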
# G9a inh = blocks human histone lysine methyltransferase G9a; G9a H3K9 monomethylation, AlphaScreen, 2 h; Potency, µM (doses to about 102 µM), inactives show at the highest dose activity, negative = inhibition, actives largely listed as inhibitors; 350,000 tested, 8.8% active; note: % is set by controls: 0 for no effect and ±100 for the full control effect; nearly all actives have a fitted effect of over 75% in size
#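 Chemiluminescent proximity detection of H3K9 monomethylation, read after 10 min bead incubation in the dark. Reaction: 20 nM G9a, 500 nM biotin-H3K9 peptide, 20 uM SAM cofactor, 2 h, room temperature, following 15 min enzyme-compound preincubation.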
# JMJD2A Tudor = inhibitors of human JMJD2A Tudor domain; O75164; AlphaScreen JMJD2A-Tudor / H3K4me3 peptide binding; Potency, µM (titrated, usually from 114 µM), for the others: at the top dose activity change, negative = inhibition, hits mostly inhibitors; 390,000 tested, 4.4% active; AID 504339; note: % is set by controls: 0 for no effect and ±100 for the full control effect; nearly all actives have a fitted effect of over 50% in size
# BAZ2B block = blocks human BAZ2B. AlphaScreen BAZ2B-H3K14Ac peptide displacement. AID 504333. Potency, µM (titrated, usually from 114 µM), for the others: at the top dose activity change, negative = inhibition, most hits filed as inhibitors. Q9UIF8. 360,000 tested, 4.4% active; note: % is set by controls: 0 for no effect and ±100 for the full control effect; nearly all actives have a fitted effect of over 60% in size
#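 Compounds, titrated to a top concentration of 110 uM, were incubated 30 min at room temperature with preformed BAZ2B/acetyl-K14 H3 peptide complex (50 nM each). Proximity signal was measured by AlphaScreen after 20 min with beads.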
# * = called active by the depositor; ? = inconclusive; / = no result shown; [ ] = dose if it differs, or a comment. Sampled rows, rich in hits. Any-hit rate of the full collection: about 11%. Calls come from the whole dose curve; as a rule, active = well fitted inhibition curve with a large enough effect; inconclusive = small, poorly fitted or top-dose-only effect; inactive = no such curve, though single readings can be large or run the other way. Potency is the fitted concentration of half-maximal effect.
SMILES,HP1b binding inh,L3MBTL1 block,G9a inh,JMJD2A Tudor,BAZ2B block
O=C(c1ccc2c(c1)OCCO2)N1CCN(c2nc(-c3cccs3)nc3ccccc23)CC1,19%,/,/,-20%,/
Cc1cccc(CSc2ncc(Cl)c(C(=O)Nc3sc4c(c3C#N)CCCC4)n2)c1,27%,/,1%[59 µM],2%,-5%
COc1ccc(CC(=O)NCc2ccccc2)cc1OC,23%,-3%,/,-14%,9%
N#C/C(=C/c1ccncc1)c1nc2ccccc2s1,19%,-4%,-42%[59 µM],-17%,?
COc1ccc2c(c1)c1ccc3c(c1n2C)C(=O)C=CC3=O,6.3µM*,-7%,1.8µM*,40µM*,?
CCOc1ccc(/C=C2/SC(=S)N(CCC(=O)Nc3ccc(C(=O)O)cc3)C2=O)cc1,35µM*,/,16µM*,10µM*,32µM*
O=[N+]([O-])c1ccc(-c2nn(-c3ccccc3)cc2/C=N/n2c(-c3cccs3)n[nH]c2=S)cc1,33%,/,/,-22%,1%
CCCNS(=O)(=O)c1ccc(CCC(=O)N2CCN(CC)CC2)cc1,10%,/,?,-12%,12%
Cc1ccc(N2CC(NC(=O)C3CC3)CC2=O)cc1C (configuration not stated),-2%,/,-5%[59 µM],-12%,0%
Cc1ccc(-c2sc(C(=O)Nc3ccc(Br)cc3)cc2CC(=O)O)cc1,29%,/,-31%[59 µM],-6%,-14%
CC(C)(C)C(=O)NC(CC(=O)O)c1ccccc1 (configuration not stated),47%,6%,50µM*,-6%,-11%
CCOc1ccc(N2C(=O)CC(N)C2=O)cc1 (configuration not stated),-24%,?,7.9µM*,-11%,0%
CSc1ccccc1C(=O)NCC1CCCO1 (configuration not stated),30%,/,0%[59 µM],-12%,-4%
Nc1nc(-c2cc3c(cc2Cl)OCCO3)cs1,5%,-5%,14µM*,-23%,?
O=C(Nc1noc2ccccc12)c1ccc(F)cc1,51%,/,25%[59 µM],6%,4%
CCCCCOc1ccc(/C(C)=N/NC2=NCCN2)cc1,33%,10%,8%,-9%,-20%
Cc1cc(C)c(C)c(OCCNCc2ccccc2)c1,-8%,-1%,11µM*,3.5µM*,20µM*
COCCNC(=O)c1ccc(-c2nc(CS(=O)(=O)c3ccccc3)c(C)o2)cc1,39%,/,-26%[59 µM],-3%,-4%
COc1ccccc1NC(=O)c1cc2cc(Br)ccc2cc1O,4%,/,?,?,50µM*
O=c1c(O[C@@H]2O[C@H](CO)[C@H](O)[C@H](O)[C@H]2O)c(-c2ccc(O)c(O)c2)oc2cc(O)cc(O)c12,/,/,13µM*,/,?
Cc1cc2c(s1)c1cnn(Cc3cccc(F)c3)c(=O)c1n2C,/,/,/,-27%,/
COc1ccc([N+](=O)[O-])cc1NCc1ccccc1C,75%,20%,?,32µM*,-1%
COc1ccc(/C=C2\C(=N)N3N=C(CC(=O)N4CCOCC4)SC3=NC2=O)cc1,5%,/,16%[59 µM],-2%,?
CCCC1C2CN(C(C)C)CC=C2C(C#N)=C(N)C1(C#N)C#N (configuration not stated),4%,-1%,40µM*,?,-8%
CNC(=O)N/N=C(\N)c1ccccn1,40%,7%,10µM*,?,?
SMILES,HP1b binding inh,L3MBTL1 block,G9a inh,JMJD2A Tudor,BAZ2B block
COc1cc(C(CCN2CCOCC2)c2c(OC)cc(OC)c3c2OC(=O)CC3c2ccc(N(C)C)cc2)cc(OC)c1OC (configuration not stated),?,/,-9%[12.7 µM],28µM*,14µM*
CCOc1ccc(/C=C/c2nc(C#N)c(Nc3ccc(OC)cc3)o2)cc1,17%,/,-6%[59 µM],-19%,-22%
CCN1CCCc2cc(CN(CCN3CCOCC3)C(=S)Nc3cccc(OC)c3)ccc21,?,/,?,50µM*,14µM*
CCCCNC(=S)Nc1cccc2cnccc12,3%,-4%,45µM*,-6%,12%
Cc1ccc(C)c(N2CCN(C(=O)c3ccc4[nH]c(C)c(C)c4c3)CC2)c1,-17%,/,-8%[59 µM],79µM*,-13%
Nc1c(C(=O)Nc2ccc(Cl)cc2F)sc2nc(-c3cccs3)ccc12,38%,/,-9%[59 µM],-6%,0%
CCOC(=O)CSC1=NC(=O)/C(=C/c2ccc(Br)cc2)S1,5%,/,40µM*,?,-9%
CCOc1ccc(Cc2nn[nH]n2)cc1,22%,3%,?,-12%[11.4 µM],5%
COc1ccc(S(=O)(=O)N(C)CC(=O)N2CCN(c3ccccc3)CC2)cc1,13%,/,-2%,-22%,-4%
Cc1ccc(-n2c(=O)c3c(c4cc(C)ccc4n3C)n(CC(=O)N3CCCC3)c2=O)cc1,6%,/,-17%[59 µM],-13%,-3%
COc1ccc(C(=S)N2CCNCC2)cc1,10%,/,2%[59 µM],0%,6%
COc1cccc(CN2CC(C(=O)NCc3cccc(N4CCCC4)c3)CCC2=O)c1 (configuration not stated),16%,/,79µM*,-35%,?
O=C1c2c(O)cc(O)cc2O[C@H](c2ccc(O)c(O)c2)[C@@H]1O,/,/,-12%[59 µM],/,?
CC(C)c1ccc(OC(=O)c2cccc(S(=O)(=O)N3CCN(C)CC3)c2)cc1,-10%,/,20µM*,?,?
c1ccc(CNc2ncncc2-c2ccoc2)cc1,/,/,4%[0.501 µM],/,/
CCN1CCN(CCOCCOc2ccccc2)CC1,?,-19%,/,18µM*,79µM*
Cc1ccc(NCCCn2cnc3c(OCc4ccccc4)ncnc32)cc1C,?,/,/,50µM*,/
COc1ccc2c(c1)CC(NC(=O)Nc1ccc(NC(C)=O)cc1)CO2 (configuration not stated),30%[57 µM],/,0%[59 µM],-13%,0%
O=[N+]([O-])c1cc(S(=O)(=O)N2CCOCC2)ccc1N1CCNCC1,8%,1%,50µM*,-21%,-6%
CSc1ccc(Cn2nnc(C(=O)Nc3ccc(C)cc3Cl)c2N)cc1,30%,/,2%[59 µM],-13%,1%
